According to PubChem BioAssay (Tox21):
Several values for one entry are separate records, joined by “and”; a condition that tells them apart may be missing. Identical values can stand only once. Results filed as inconclusive are left out. Where a structure was tested more than once in an assay, its records may differ in their call. Activity calls are given as the source filed them. Unless noted, calls come from the whole dose curve; as a rule, active = well fitted curve in the direction sought with a large enough effect in the repeat runs; inconclusive = weak or mixed curves; inactive = no such curve, though single readings can be large; an effect the other way counts as inactive or inconclusive.

How the values were obtained:
[1] = qHTS assay for small molecules that induce genotoxicity in human embryonic kidney cells expressing luciferase-tagged ATAD5 (AID 651632); note: nearly all actives have a fitted effect of over 15% in size
Procedure, shortened: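 Genotoxicity read-out via ATAD5-luciferase: HEK293T cells, 16 hr compound incubation at 37C, Amplite detection.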

[2] = qHTS assay for small molecule agonists of the p53 signaling pathway - cell viability (AID 651633; calls by dose curve;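 note: p53RE-bla HCT reporter cells with a stable beta-lactamase p53 reporter; series mostly up to about 83 µM; nearly all actives have a fitted effect of over 30% in size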)
Procedure, shortened: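 p53RE-bla cells, seeded at 4,000 per well and rested 5 h at 37 C/5% CO2, received compounds in DMSO for 16 h at 37 C. CellTiter-Glo was then added, and luminescence was read after 30 min at room temperature to gauge cytotoxicity.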

[3] = qHTS assay for small molecules that induce genotoxicity in human embryonic kidney cells expressing luciferase-tagged ATAD5 - cell viability (AID 651634; calls by dose curve; note: nearly all actives have a fitted effect of over 25% in size; note: potency is the fitted concentration of half-maximal effect)
Procedure, shortened: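 Live-cell protease activity (CellTiter-Fluor, fluorescence) indicates viability. HEK293T cells with luciferase-tagged ATAD5; 15.5 hr compound treatment at 37C.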

[4] = qHTS assay for small molecule disruptors of the mitochondrial membrane potential - cell viability (AID 720634; calls by dose curve; note: nearly all actives have a fitted effect of over 20% in size; note: potency is the fitted concentration of half-maximal effect)
Procedure, shortened: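 Human hepatoma HepG2 cells were treated for 1 hr with test chemicals, then given m-MPI dye and CellTiter-Glo. Cell viability reflects luminescence proportional to cellular ATP.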

[5] = qHTS assay for small molecule disruptors of the mitochondrial membrane potential (AID 720635); note: potency is the fitted concentration of half-maximal effect
Procedure, shortened: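 HepG2 cells (2,000/well) attached overnight at 37C, then took compound for 1 hr at 37C, 5% CO2. Mito-MPS dye was added for 30 min; fluorescence was read at 490/535 nm (monomers) and 540/590 nm (aggregates).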

[6] = qHTS assay to test for compound auto fluorescence at 590 nm (red) in HepG2 cells (AID 720674)
Procedure, shortened: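 Rose Bengal sodium served as the red fluorophore standard. HepG2 monolayers (overnight attachment, MEM with 10% FBS) were exposed to test compounds for 1 hr at 37 C and read at Ex 540/Em 590 nm.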

[7] = qHTS assay to test for compound auto fluorescence at 535 nm (green) in HepG2 cells (AID 720675)
[8] = qHTS assay to test for compound auto fluorescence at 460 nm (blue) in HEK293 cells (AID 720678)
Procedure, shortened: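 Triamterene serves as the blue fluorophore standard. Compound signal at 405/460 nm is read in HEK293 wells (2,000 cells, 10% dialyzed FBS) after overnight treatment at 37C.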

[9] = qHTS assay to test for compound auto fluorescence at 535 nm (green) in HEK293 cells (AID 720680)
[10] = qHTS assay to test for compound auto fluorescence at 460 nm (blue) in HEK293 cell free culture (AID 720681)
Procedure, shortened: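 Test compounds were pinned into cell-free culture medium (DMEM with 10% FBS) and fluorescence was read directly at Ex/Em 405/460 nm. Signals were expressed as fluorescence equivalents of triamterene, with DMSO vehicle as control.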

[11] = qHTS assay to test for compound auto fluorescence at 535 nm (green) in HEK293 cell free culture (AID 720682)
Procedure, shortened: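 Fluorescein serves as the green reference fluorophore; each compound's intrinsic emission at 535 nm (excitation 485 nm) is reported as an equivalent amount of that dye, measured in serum-containing DMEM without cells.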

[12] = qHTS assay to test for compound auto fluorescence at 590 nm (red) in HEK293 cell free culture (AID 720683)
Procedure, shortened: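 Tox21 10K library compounds were pinned into cell-free DMEM with 10% FBS and fluorescence was read at excitation 540 nm. Activity is expressed as Rose Bengal sodium equivalency.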

[13] = qHTS assay to test for compound auto fluorescence at 590 nm (red) in HepG2 cell free culture (AID 720684)
Procedure, shortened: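 Measured in medium alone (MEM containing 10% FBS) following pintool addition of compound; emission at 590 nm with 540 nm excitation, referenced to Rose Bengal sodium.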

[14] = qHTS assay to test for compound auto fluorescence at 460 nm (blue) in HepG2 cell free culture (AID 720685)
Procedure, shortened: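 Compound (23 nL) or DMSO pinned into cell-free MEM with 10% FBS; blue fluorescence read at 405/460 nm excitation/emission, expressed as auto-fluorescence equivalency to triamterene.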

[15] = qHTS assay to test for compound auto fluorescence at 535 nm (green) in HepG2 cell free culture (AID 720686)
[16] = biological target: Glucocorticoid receptor (Homo sapiens) (UniProt P04150); assay: qHTS assay to identify small molecule agonists of the glucocorticoid receptor (GR) signaling pathway (AID 720691; active = well fitted activation curve with a large enough effect in the signal ratio in the repeat runs, not every such curve was filed as active; the % refers to the signal ratio)
Chain of Glucocorticoid receptor (Homo sapiens) (P04150 whole entry, looked up): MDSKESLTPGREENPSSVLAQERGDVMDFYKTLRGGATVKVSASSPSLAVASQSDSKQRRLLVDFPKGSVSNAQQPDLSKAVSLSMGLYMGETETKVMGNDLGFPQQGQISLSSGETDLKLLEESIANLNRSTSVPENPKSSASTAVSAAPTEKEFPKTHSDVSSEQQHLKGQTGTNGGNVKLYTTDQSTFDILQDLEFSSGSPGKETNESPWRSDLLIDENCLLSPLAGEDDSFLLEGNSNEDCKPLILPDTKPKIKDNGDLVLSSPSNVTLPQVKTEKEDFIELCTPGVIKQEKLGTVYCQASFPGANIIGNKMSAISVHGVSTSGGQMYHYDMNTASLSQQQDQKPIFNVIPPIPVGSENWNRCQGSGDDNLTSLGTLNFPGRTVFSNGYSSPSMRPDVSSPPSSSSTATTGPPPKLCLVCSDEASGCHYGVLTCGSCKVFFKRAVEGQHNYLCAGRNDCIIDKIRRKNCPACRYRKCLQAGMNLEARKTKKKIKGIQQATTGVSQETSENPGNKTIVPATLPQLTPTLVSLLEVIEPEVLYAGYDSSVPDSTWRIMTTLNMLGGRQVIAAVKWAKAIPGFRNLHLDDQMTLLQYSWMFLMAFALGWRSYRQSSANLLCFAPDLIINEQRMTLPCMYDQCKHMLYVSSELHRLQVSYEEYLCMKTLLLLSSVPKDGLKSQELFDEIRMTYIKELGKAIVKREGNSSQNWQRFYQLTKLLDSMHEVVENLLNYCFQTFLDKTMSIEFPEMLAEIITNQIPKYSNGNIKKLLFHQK
Procedure, shortened: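 Beta-lactamase reporter activity, read as fluorescence intensity, was measured in GR-bla HeLa cells exposed to compounds for 18 h at 37 C and then loaded with LiveBLAzer B/G FRET substrate for 2 h at room temperature.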

[17] = biological target: Glucocorticoid receptor (Homo sapiens) (UniProt P04150); assay: qHTS assay to identify small molecule antagonists of the glucocorticoid receptor (GR) signaling pathway (AID 720692; active = well fitted inhibition curve with a large enough effect in the signal ratio in the repeat runs, not every such curve was filed as active; the % refers to the signal ratio; note: potency is the fitted concentration of half-maximal effect)
Procedure, shortened: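 Fluorescence from cleaved LiveBLAzer B/G FRET substrate reports GRE-driven beta-lactamase in HeLa cells; compounds are tested against 5 nM dexamethasone (final) over 18 h at 37 C, substrate incubation 2 h at room temperature.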

[18] = qHTS assay to test for compound auto fluorescence at 590 nm (red) in HEK293 cells (AID 720679)
Procedure, shortened: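 We plated HEK293 cells in 10% dialyzed FBS medium, let them adhere for 4-5 hr, then added 23 nL compound. Overnight at 37C and 5% CO2 preceded fluorescence measurement at 540/590nm.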

[19] = qHTS assay to test for compound auto fluorescence at 460 nm (blue) in HepG2 cells (AID 720687)
Procedure, shortened: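 Cells (2,000/well in MEM with 10% FBS) attached overnight at 37 C, then were exposed to compound or DMSO for 1 hr at 37 C, 5% CO2. Fluorescence read at Ex/Em 405/460 nm, expressed as triamterene-equivalent signal.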

[20] = qHTS assay for small molecule agonists of the p53 signaling pathway (AID 651631; calls by dose curve; note: nearly all actives have a fitted effect of over 15% in size)
Procedure, shortened: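 Read-out is beta-lactamase FRET fluorescence measured 2 h after substrate addition at room temperature, in HCT-116 cells with a p53 response element-driven reporter exposed to compounds for 16 h at 37 °C.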

Measured: Potency

CSc1ccc(Cl)cc1
not listed: [18] | [19] | [20]
inactive: all other assays above

CC(C)(Oc1ccc(CCNC(=O)c2ccc(Cl)cc2)cc1)C(=O)O
not listed: [20]
inactive: all other assays above

C=CCc1ccc(OC)c(OC)c1
not listed: [1] | [5] | [7]
inactive: all other assays above

COc1cc(OC)c(C(=O)CCCN2CCCC2)c(OC)c1
not listed: [5] | [20]
inactive: all other assays above

CCNc1cccc(C)c1
not listed: [7] | [16] | [17] | [20]
inactive: all other assays above

COCCCN
not listed: [18] | [19] | [20]
inactive: all other assays above

Brc1ccc(Br)c(Br)c1
not listed: [1] | [5] | [7] | [16] | [17] | [18] | [20]
inactive: all other assays above

C[C@]12CC[C@@H]3c4ccc(O)cc4CC[C@H]3[C@@H]1C[C@@H](O)[C@@H]2O
active: [17] 12 µM and 38.9 µM
not listed: [1] | [3] | [19] | [20]
inactive: all other assays above

OC1C(O)C(O)C(O)C(O)C1O (stereo not drawn)
not listed: [5] | [16] | [17] | [18] | [20]
inactive: all other assays above

CC(C)(C)c1cc(Cc2cc(C(C)(C)C)c(O)c(C(C)(C)C)c2)cc(C(C)(C)C)c1O
not listed: [1] | [18] | [19] | [20]
inactive: all other assays above

CC(CCl)OP(=O)(OC(C)CCl)OC(C)CCl (stereo not drawn)
not listed: [1] | [17] | [20]
inactive: all other assays above

CCO[Si](CCC#N)(OCC)OCC
not listed: [1] | [18] | [19] | [20]
inactive: all other assays above

CC(C)c1cccc(C(C)C)c1
not listed: [2] | [5] | [19] | [20]
inactive: all other assays above

c1ccc2c(c1)Cc1ccccc1-2
not listed: [1] | [7] | [20]
inactive: all other assays above

N[C@H](Cc1c[nH]c2ccccc12)C(=O)O
not listed: [1] | [17] | [19] | [20]
inactive: all other assays above

COc1ccc(N)c(C)c1
not listed: [1] | [7] | [16] | [17] | [19] | [20]
inactive: all other assays above

CC(C)CC(C)O (stereo not drawn)
not listed: [1] | [2] | [7] | [16] | [17] | [20]
inactive: all other assays above

CCCCC(C=O)CC (stereo not drawn)
not listed: [1] | [7] | [18] | [20]
inactive: all other assays above

C[C@]12CCC(=O)C=C1CC[C@@H]1[C@@H]2[C@@H](O)C[C@@]2(C)[C@H]1CC[C@]2(O)C(=O)CO
not listed: [1] | [2] | [4] | [5] | [16] | [17] | [19] | [20]
inactive: all other assays above

CC1(C)OC[C@@H]2O[C@@]3(C(=O)O)OC(C)(C)O[C@H]3[C@@H]2O1
not listed: [1] | [16] | [17] | [19] | [20]
inactive: all other assays above

CCOC(=O)n1ccn(C)c1=S
not listed: [1] | [20]
inactive: all other assays above

CC(=O)OC1CC(C)OC(C)O1 (stereo not drawn)
not listed: [1] | [2] | [7] | [20]
inactive: all other assays above

Nc1nc(N)nc(-c2ccccc2)n1
not listed: [1] | [20]
inactive: all other assays above

CN(C)c1ccc(Cc2ccc(N(C)C)cc2)cc1
54.7 µM (active) and inactive: [5]
not listed: [1] | [20]
inactive: all other assays above

NCCN1CCNCC1
not listed: [1] | [7] | [16] | [17] | [19] | [20]
inactive: all other assays above

CCCCCCCO
not listed: [1] | [18] | [19] | [20]
inactive: all other assays above

CC(C)=CCl
not listed: [1] | [5] | [20]
inactive: all other assays above

CCCCCCCCCCN
not listed: [1] | [20]
inactive: all other assays above

CCCOC(=O)c1ccccc1
not listed: [1] | [18] | [20]
inactive: all other assays above

CC(=O)OCc1ccccc1
not listed: [1] | [19] | [20]
inactive: all other assays above

O=S(=O)(O)c1ccccc1
not listed: [1] | [7] | [19] | [20]
inactive: all other assays above

C=C(C)[C@H]1CC=C(C)C(=O)C1
not listed: [5] | [7] | [20]
inactive: all other assays above

C=CC[N+](C)(C)CC=C
not listed: [1] | [7] | [18] | [19] | [20]
inactive: all other assays above

C=C(C)CNCC
not listed: [4] | [5] | [7] | [20]
inactive: all other assays above

CC(=O)OCCOC(C)=O
not listed: [4] | [5] | [7] | [18] | [19] | [20]
inactive: all other assays above

CCCCCCCCCCCC(=O)OC
not listed: [1] | [7] | [20]
inactive: all other assays above

O=S(=O)(O)c1ccc(N=Nc2c(O)ccc3cc(S(=O)(=O)O)ccc23)cc1
active: [3] 30.8 µM and 30.6 µM
not listed: [5] | [7] | [19] | [20]
inactive: all other assays above

CC(=O)OCc1ccco1
not listed: [1] | [2] | [16] | [17] | [18] | [20]
inactive: all other assays above

Cc1ccc(C(C)C)c(O)c1
active: [5] 24.3 µM
inactive and 61.1 µM (active): [4]
not listed: [1] | [20]
inactive: all other assays above

CC(C)OP(=O)(CP(=O)(OC(C)C)OC(C)C)OC(C)C
not listed: [5] | [17] | [18] | [20]
inactive: all other assays above

O=[N+]([O-])c1ccc2nc[nH]c2c1
active: [5] 27.3 µM
not listed: [1] | [2] | [16] | [17] | [18] | [20]
inactive: all other assays above

CC(C)CCCCCCCOC(=O)CCCCC(=O)OCCCCCCCC(C)C
not listed: [1] | [5] | [7] | [20]
inactive: all other assays above

CC(O)CC(C)(C)O (stereo not drawn)
not listed: [1] | [20]
inactive: all other assays above

COc1ccccc1OCC(O)CO (stereo not drawn)
not listed: [1] | [7] | [16] | [17] | [20]
inactive: all other assays above
